# Laboratory results from PubChem BioAssay (NCATS).
# Inconclusive results are not listed. Activity calls are given as the source filed them. The call rests on the fitted dose curve; in most records, active means well fitted curve in the direction sought with a large enough effect; inconclusive means small, poorly fitted or top-dose-only effect, or another doubt; inactive means no such curve, though single readings can be large; an effect the other way counts as inactive or inconclusive. Where a SMILES comes first, the peptide text is derived from it. The star is where a group is joined. Cbz = O=C(OCc1ccccc1)*; CH2F = FC*
# Experiment: Primary qHTS for inhibitors of nuclear receptor binding SET domain protein 2 (NSD2) in an isogenic RCH-ACV NSD2 p.E1099K mutant (9B) (AID 1645876)
# Settings: RCH-ACV NSD2 E1099K (9B) viability, CellTiter-Glo, 72 h; series mostly up to 44.9 µM; activity change, negative = viability loss: at the top concentration
# Further: nearly all actives have a fitted effect of over 70% in size.
# On the % scale 0 is the no-effect control and ±100 the full control effect.
Compound,outcome,"activity change, negative = viability loss"
O=C(O)c1cccc(C(=O)CCC2OC(n3cnc4c(=O)[nH]cnc43)C(O)C2O)c1 (centres undefined),inactive [at 17.3 µM],–
C=C1CCC2(OC1)OC1CC3C4CC=C5CC(O)CC(O[C@@H]6OC[C@H](OC(=O)C(O)C(C)CC)[C@H](O)[C@H]6O[C@@H]6O[C@@H](C)[C@H](O)[C@@H](O)[C@H]6O)C5(C)C4CCC3(C)C1C2C (some centres undefined),–,-3.21% [at 9.23 µM] (inactive)
OC[C@@]1(O)CO[C@H](OC[C@H]2O[C@@H](OC(CCCCc3ccc(O)cc3)CCc3ccc(O)cc3)[C@H](O[C@H]3OC[C@](O)(CO)[C@H]3O)[C@@H](O)[C@@H]2O)[C@@H]1O (some centres undefined),inactive [at 17.3 µM],–
O=C(O)C(Cc1ccccc1)NC(=O)C1CCCN1 (stereo not drawn) (H-Pro-Phe-OH; configuration not given here),–,-5.21% (inactive)
COc1ccnc2[nH]cc(C(=O)C(=O)N3CCN(C(=O)c4ccccc4)CC3C)c12 (centres undefined),–,-16.7% (inactive)
C[C@H]1[C@H](C)CC[C@]2(C(=O)OC3OC(CO)C(O)C(O)C3O)CC[C@]3(C(=O)O)C(=CCC4[C@@]5(C)CC[C@H](O[C@@H]6O[C@@H](C)[C@H](OC7OC(CO)C(O)C(O)C7O)[C@@H](O)[C@H]6O)C(C)(C)C5CC[C@]43C)[C@H]12 (some centres undefined),–,-7.55% [at 9.23 µM] (inactive)
CC(NC(=O)CC(=O)O)C(=O)Nc1ccccc1C(N)=O (centres undefined),–,0.0725% (inactive)
O=C(C[C@@H]1C(C(=O)O)=CO[C@@H](O[C@@H]2O[C@H](CO)[C@@H](O)[C@H](O)[C@H]2O)/C1=C\CO)OCCc1ccc(O)c(O)c1,–,-7.45% [at 17.3 µM] (inactive)

# Experiment: Primary qHTS for inhibitors of nuclear receptor binding SET domain protein 2 (NSD2) in an RCH-ACV wild type WT cells (2C) (AID 1645877)
# Settings: RCH-ACV (leukaemia line) NSD2 WT (2C) viability, CellTiter-Glo, 72 h; series mostly up to 44.9 µM; activity change, negative = cell killing: at the top concentration
Compound,"activity change, negative = cell killing",outcome
COc1ccc(/C=C/C(=O)N2CCCC2)cc1,-36.1% (inactive),–
COC(=O)CC[C@H](NC(=O)[C@H](CC(C)C)NC(=O)OCc1ccccc1)C(=O)N[C@@H](Cc1cnc[nH]1)C(=O)N[C@@H](CC(=O)OC)C(=O)CF (Cbz-LE(OMe)HD(OMe)-CH2F),-7.81% [at 9.23 µM] (inactive),–
CC1=C[C@H](O)[C@H]2C(C)(C)CCC[C@]2(C)[C@@]1(O)CO,–,inactive
NC(Cc1c[nH]c2ccc(O)cc12)C(=O)O (centres undefined),-3.42% (inactive),–
C[C@@H]1C(=O)O[C@H]2[C@H]1CC[C@@]1(C)C(=O)C=C[C@@](C)(O)[C@H]21,–,inactive
COc1c2c(c(C)c3c1C(=O)OC3)OC1(C)CC(O)C34OC(OC)(CCC3(C)C1C2)OC4(C)CO (centres undefined),-8.34% [at 17.3 µM] (inactive),–
CC(=O)O[C@@H]1C(=O)C(C)=C(CCC(C)CC(=O)O)[C@@]2(C)CCCC(C)(C)C12 (some centres undefined),-9.52% (inactive),–
C=C1CCC2(C(=O)OC3OC(CO)C(O)C(O)C3O)CCC3(C)C(=CCC4C5(C)CCC(OC6OC(CO)C(OC7OC(C)C(O)C(O)C7O)C(OC7OCC(O)C(O)C7O)C6O)C(C)(C)C5CCC43C)C2C1 (centres undefined),-3.7% [at 9.23 µM] (inactive),–
CC(C)(O)C1CCC2(C)CCCC(C)(O)C2C1 (centres undefined),-8% (inactive),–
CCOC(=O)C(CCc1ccccc1)NC(C)C(=O)N1Cc2ccccc2CC1C(=O)O (centres undefined),-8.2% (inactive),–
CC(C)CC(c1c(O)c(C=O)c(O)c(C=O)c1O)C1CCC(C)(O)C2CC(C(C)(C)O)CCC12C (centres undefined),4.55% [at 17.3 µM] (inactive),–
C[C@@H]1O[C@@H](O[C@H]2[C@H](O[C@H]3[C@H](O[C@H]4CC[C@@]5(C)C(CC[C@]6(C)C5CC=C5[C@@H]7CC(C)(C)CC(=O)[C@]7(C)CC[C@]56C)[C@@]4(C)CO)O[C@H](C(=O)O)[C@@H](O)[C@@H]3O)O[C@H](CO)[C@H](O)[C@@H]2O)[C@H](O)[C@H](O)[C@H]1O (some centres undefined),–,inactive [at 9.23 µM]
CC(=O)c1[nH]cc(CCC(=O)O)c1CC(=O)O,–,inactive
C=C(C(=O)O)C1CC(O)C2(C)CCCC(C)(O)C2C1 (centres undefined),–,inactive
COc1cc(O)c2c(c1Cl)CC(C)OC2=O (centres undefined),-11.2% (inactive),–
C/C=C(/C)C(=O)O[C@H]1C[C@]2(C)O[C@@H]2[C@@H](OC(C)=O)[C@@]2(C)CC[C@@](O)(C(C)C)[C@H]12,-11.8% (inactive),–
O=C(O)CCc1c(C(=O)O)[nH]c2cc(Cl)cc(Cl)c12,-0.322% [at 17.3 µM] (inactive),–
CC1(C)CC[C@]2(C(=O)O)CC[C@]3(C)C(=CCC4[C@@]5(C)C[C@@H](O)[C@H](O)[C@](C)(CO)C5CC[C@]43C)[C@@H]2[C@@H]1O (some centres undefined),-13% [at 17.3 µM] (inactive),–
C/C=C1/C[N+](C)([O-])C2Cc3c([nH]c4ccccc34)C(=O)CC1C2C(=O)OC (centres undefined),-5.21% (inactive),–
C=C1C(OC(C)=O)CCC2(C)CC3(O)OC(=O)C(C)=C3CC12 (centres undefined),-19.6% (inactive),–
CSC(=O)OCC1=C[C@@H]2OC(=O)C3=CO[C@@H](O[C@@H]4O[C@H](CO)[C@@H](O)[C@H](O)[C@H]4O)[C@H]1[C@@H]32,–,inactive [at 17.3 µM]
